Test results taken from PubChem BioAssay (NCI).
The panel holds about 83,000 compounds, 20% with a hit somewhere; the sample as a whole holds those more often.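 Growth was measured after 48 h exposure to one concentration of compound in 96-well plates. Values under 10 count as active.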 Values without a mark were called inactive. The source made the active and inactive calls.

Test system: MDA-MB-468 breast
Assay: NCI-60 one-dose screen, 48 h (100 = growth as untreated, 0 = no growth, -100 = all killed)
Conditions: 10 µM unless noted

SMILES	growth
CC(C)c1[nH]nc2c(NCc3ccc(-c4ccccn4)cc3)nc(SCCN)nc12	-60.3% (active)
O=C(Nc1ccc(N2CCCCC2)c(Cl)c1)c1ccc(Br)o1	89.7%
O=[N+]([O-])c1ccc(N=Nc2ccc(O)cc2O)cc1	-4.48% (active)
Cc1cnc(C(=O)Nc2nc3ccc(S(=O)(=O)Nc4ccc(C5(C(F)(F)F)CC5)cc4)cc3[nH]2)cn1	-26.2% (active)
CCCCC/C=C/C/C=C/CCCCCCCC1=NC(C)(C)CN1C(C)C	-42.8% (active)
C=CCCC1(C)NC(=O)NC1=O (stereo not given)	99.3%
NC(=O)c1c(NC(=O)c2ccccc2)sc2c1CCC(=O)C2	-5.34% (active)
CS(=O)(=O)c1nccc(-c2c(-c3cccc(OCCc4ccccc4)c3)nc3sccn23)n1	20.2%
Cc1ccc(C(=O)Nc2cccc(C(F)(F)F)c2)cc1Nc1nc(-c2cnccn2)nc2c1cnn2C	104%
Cc1nn(-c2ccccc2)c2c1N=c1s/c(=C\c3cn(-c4ccccc4)nc3-c3ccc(Cl)cc3)c(=O)n1C(C)N2 (stereo not given)	86.6%
COCCCNCC(=O)Nc1c(C)cccc1C	112%
Cc1nc2cc(-n3c(-c4ccc(F)cc4)nc4ccccc4c3=O)ccc2n1Cc1ccccc1	15.2%
O=C(NCCNc1nccc(-c2c(-c3cccc(O)c3)nc3sccn23)n1)Nc1cccc(C(F)(F)F)c1	-40.6% (active)
COc1ccc(-c2nnc(SCC(=O)c3ccc(Cl)cc3)o2)cc1	109%
COc1cc2c(cc1O)CCc1cc(O)cc(OC)c1-2	98%
Cc1c(C(=O)N[C@H](CO)Cc2ccccc2)[nH]c2ccc(Cl)cc2c1=O	95.5%
CCOC(=O)N1C/C(=C/c2ccc(OC)cc2)C(=O)/C(=C/c2ccc(OC)cc2)C1	-28.9% (active)
c1c(-c2cc(C3CC3)[nH]n2)n[nH]c1C1CC1	95.4%
CC(N)C(Cc1ccccc1)c1ccc(Cl)cc1 (stereo not given)	83.1%
O=c1ccn(C2OC(CO)C(O)C2F)c(=O)[nH]1 (stereo not given)	105%

SMILES	growth
O=C(NN1C(=O)CSC1c1cccc([N+](=O)[O-])c1)c1ccc(NC(=O)c2ccccn2)cc1 (stereo not given)	98.8%
O=S(=O)(NCCNc1nccc(-c2c(-c3ccccc3)nc3sccn23)n1)c1ccc(O)cc1	19.9%
CN(c1ccc(F)cc1)S(=O)(=O)c1ccc(-c2cnc(C3CC3)o2)cc1	-8.39% (active)
Cc1cn(-c2cc(NC(=O)c3cncc(C#Cc4cnc(N)c5ncccc45)c3)cc(C(F)(F)F)c2)cn1	67.3%
CCCC(F)C(=O)O (stereo not given)	108%
COc1ccc(-c2nc(SCC(=O)Nc3ccc(C(=O)/C=C/c4ccc(Cl)cc4)cc3)[nH]c(=O)c2C#N)cc1	39.4%
NC(CCCC(N)C(=O)c1ccccc1)C(=O)O (stereo not given)	113%
O=C(c1ccc(-c2ccccc2)cc1)c1ccc([N+](=O)[O-])cc1	108%
O=C=NC(c1ccccc1)(c1ccccc1)c1ccccc1	118%
CCCCCCCCOc1ccc(/C=N/Nc2cc(C)nc3ccc(Cl)cc23)cc1	-49.9% (active)
NC(N)=NC(N)=Nc1ccccc1-c1ccccc1	109%
COc1ccc(/C=C(\C#N)c2cc3ccccc3n2S(C)(=O)=O)cc1	69.3%
CNC(=O)c1cc(Oc2ccc(NC(=O)Nc3ccc(Cl)c(C(C)(C)C)c3)c(F)c2)ccn1	7.76% (active)
CC(C)NS(=O)(=O)/N=C1\NC(=O)NC1=C(Cl)Cl	60.6%
COc1cc2c(c(OC)c1OC)-c1ccc(NN(C(=O)c3ccccc3)C(=O)c3ccccc3)c(=O)cc1[C@@H](NC(C)=O)CC2 (tested in a mixture with another compound)	19.5%
COc1ccc(CNc2c3ccccc3nc3ccccc23)cc1OC	-22.7% (active)
C=C1C(=O)O[C@H]2[C@H]1CC/C(Cn1cc(CCC)nn1)=C\CC[C@@]1(C)O[C@@H]21	-31.7% (active)
O=C(OCc1ccc2c(Cl)cc(Cl)c(O)c2n1)N1CCN(C(=O)c2cc3ccccc3[nH]2)CC1	10.3%
CCOc1nc(-c2ccccc2)cc2c(O)c(C(=O)NCCCO)[nH]c(=O)c12	95%
Cc1ccc(NC(=O)NC(=O)CSc2nc3ccccc3nc2C)cc1	19.6%
